A short description of test [1]: ATG_CRE_CIS: Attagene CIS-FACTORIAL HepG2 Assay for human cAMP Responsive Element (CRE) binding protein 3 (AID 2282926). The following applies: HepG2 CRE cis-reporter, Attagene multiplexed mRNA; actives raise or lower the signal. Put shortly: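 We dosed HepG2 cells bearing multiple cis-promoter reporter units for 24 h and measured reporter mRNA by RT-PCR with capillary electrophoresis detection. Bidirectional concentration-response fitting used DMSO as negative control.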

Test [2] deals with CCAAT/enhancer-binding protein beta (Homo sapiens) (UniProt P17676). As to the kind of experiment: ATG_C_EBP_CIS: Attagene CIS-FACTORIAL HepG2 Assay for human CCAAT/Enhancer Binding Protein (C/EBP) beta (AID 2282927). The conditions noted are these: HepG2 Attagene cis-factorial transcription factor reporter; actives raise or lower the signal. In a few lines:
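Endogenous transcription factor activity in human liver HepG2 cells is inferred from induction of a CEBPB-linked reporter mRNA. Exposure lasts 24 h; activity is fitted in both directions relative to DMSO.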

The nature of test [3]: ATG_CMV_CIS: Attagene CIS-FACTORIAL HepG2 Assay for human CMV (Internal Marker) (AID 2282928).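 Note: endpoint acts as a background internal control marker rather than a target.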 The following applies: HepG2 CMV promoter reporter, transcription factor profiling; actives raise or lower the signal. Put shortly: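 After transient transfection of HepG2 with reporter transcription units driven by cis-regulatory promoters, cells receive test chemical for 24 h. Labeled reporter amplicons, digested with HpaI, are sized and quantified by capillary electrophoresis against DMSO.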

Test [4] in a line: ATG_DR4_LXR_CIS: Attagene CIS-FACTORIAL HepG2 Assay for human Liver X Receptor (LXR), DR4 submotif (AID 2282929). The following applies: HepG2 Attagene DR4 cis-reporter, mRNA transcription; actives raise or lower the signal. In a few lines: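 HepG2 cells were transiently transfected with multiple cis-regulated reporter units and dosed for 24 hours. The DR4 reporter mRNA was quantified by RT-PCR, 6-FAM labelling and capillary electrophoresis. Bidirectional fits used DMSO as baseline.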

Test [5] deals with Aryl hydrocarbon receptor (Homo sapiens) (UniProt P35869). As to the kind of experiment: ATG_Ahr_CIS: Attagene CIS-FACTORIAL HepG2 Assay for human Aryl Hydrocarbon Receptor (Ahr) (AID 2282930). The conditions noted are these: HepG2 AhR cis-factorial reporter transcription; actives raise or lower the signal. In a few lines: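 Transient MRTU transfection of HepG2 → 24 h compound exposure → total RNA, oligo(dT) RT → PCR, 6-FAM extension, HpaI cut → CE fluorescence. DMSO = baseline; bidirectional curve fit.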
Sequence of Aryl hydrocarbon receptor (Homo sapiens) (P35869 whole entry, looked up): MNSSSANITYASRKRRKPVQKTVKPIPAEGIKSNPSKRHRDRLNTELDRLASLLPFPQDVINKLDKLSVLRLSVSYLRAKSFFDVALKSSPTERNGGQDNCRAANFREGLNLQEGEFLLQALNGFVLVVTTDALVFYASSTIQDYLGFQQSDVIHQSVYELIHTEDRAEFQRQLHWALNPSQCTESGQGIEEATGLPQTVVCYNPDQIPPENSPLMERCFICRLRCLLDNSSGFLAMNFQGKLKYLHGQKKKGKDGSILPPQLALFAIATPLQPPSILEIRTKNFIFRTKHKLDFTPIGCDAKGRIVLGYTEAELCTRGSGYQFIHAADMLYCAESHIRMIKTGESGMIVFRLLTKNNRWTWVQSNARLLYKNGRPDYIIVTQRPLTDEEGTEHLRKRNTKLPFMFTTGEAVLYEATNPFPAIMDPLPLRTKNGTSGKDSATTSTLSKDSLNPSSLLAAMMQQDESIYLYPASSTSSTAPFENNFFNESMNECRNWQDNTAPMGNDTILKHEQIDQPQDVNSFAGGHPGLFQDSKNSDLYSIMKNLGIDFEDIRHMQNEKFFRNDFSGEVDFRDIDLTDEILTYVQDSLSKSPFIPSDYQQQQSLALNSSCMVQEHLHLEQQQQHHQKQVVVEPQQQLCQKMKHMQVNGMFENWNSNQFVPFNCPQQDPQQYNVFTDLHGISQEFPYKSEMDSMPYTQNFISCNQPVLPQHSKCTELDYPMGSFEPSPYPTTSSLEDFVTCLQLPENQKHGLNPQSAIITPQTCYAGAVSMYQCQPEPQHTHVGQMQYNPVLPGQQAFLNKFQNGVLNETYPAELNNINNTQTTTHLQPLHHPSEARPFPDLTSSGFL

Test [6] can be described thus: ATG_AP_1_CIS: Attagene CIS-FACTORIAL HepG2 Assay for human Activator Protein 1 (AP-1) (AID 2282931). The conditions noted are these: HepG2 Attagene cis-factorial AP-1 reporter mRNA; actives raise or lower the signal. In a few lines:
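HepG2 cells transiently transfected with cis-element-driven reporter transcription units, dosed for 24 hours. Reporter mRNA measured by RT-PCR, 6-FAM labelling, HpaI digestion and capillary electrophoresis. Bidirectional fitting against DMSO baseline.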

A short description of test [7]: ATG_AP_2_CIS: Attagene CIS-FACTORIAL HepG2 Assay for human Activator Protein 2 (AP-2) (AID 2282932). The following applies: HepG2 AP-2 cis-reporter, Attagene transcription factor profiling; actives raise or lower the signal. Put shortly:
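Step one: transient transfection of HepG2 with reporter transcription units. Step two: 24 h chemical exposure. Step three: RNA extraction, RT-PCR, labelled fragment analysis by capillary electrophoresis; DMSO serves as baseline.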

A short description of test [8]: ATG_BRE_CIS: Attagene CIS-FACTORIAL HepG2 Assay for human Bone Morphogenetic Protein (BMP) Response Element (BRE) (AID 2282933). The conditions noted are these: HepG2 BMP response element reporter, Attagene transcription factor profiling; actives raise or lower the signal. Put shortly:
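After a 24 h chemical treatment, transiently transfected HepG2 cells were lysed for RNA; reporter transcripts were quantified by fluorescent RT-PCR and capillary electrophoresis, normalised to DMSO.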

For test [9], the target named is Retinoic acid receptor alpha (Homo sapiens) (UniProt P10276). As to the kind of experiment: ATG_DR5_RAR_CIS: Attagene CIS-FACTORIAL HepG2 Assay for human Retinoic Acid Receptor Alpha (RARE), DR5 submotif (AID 2282934). The following applies: HepG2 Attagene cis-factorial RARE DR5 reporter, mRNA; actives raise or lower the signal. Put shortly:
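Transient MRTU transfection of HepG2; 24 h compound treatment; TriZol RNA, oligo(dT) RT, PCR, FAM labelling, capillary electrophoresis. Bidirectional fit vs DMSO. Endogenous TF activity at DR5 RARE.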

In test [10] the target is Transcription factor E2F1 (Homo sapiens) (UniProt Q01094). As to the kind of experiment: ATG_E2F_CIS: Attagene CIS-FACTORIAL HepG2 Assay for human E2F Transcription Factor 1 (AID 2282935). The conditions noted are these: HepG2 Attagene cis-reporter, E2F reporter RNA transcripts; actives raise or lower the signal. In a few lines:
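Total RNA from 24 h-treated, reporter-transfected HepG2 cells undergoes DNase I treatment, oligo(dT) reverse transcription, PCR and 6-FAM primer extension before capillary electrophoresis.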

Test [11] in a line: ATG_E_Box_CIS: Attagene CIS-FACTORIAL HepG2 Assay for human Enhancer Box (E-box) (AID 2282936). The following applies: HepG2 E-box cis-reporter transcription, actives raise or lower the signal. In a few lines:
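DMSO served as negative control and baseline for bidirectional fitting. Human hepatoma HepG2 cells, transiently transfected with cis-reporter constructs, were dosed 24 h; reporter mRNA read by RT-PCR and capillary electrophoresis.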

Test [12] is described as follows: ATG_M_61_CIS: Attagene CIS-FACTORIAL HepG2 Assay for M61 Transcription Factor (Internal Marker) (AID 2282937). The conditions noted are these: HepG2 Attagene CIS-FACTORIAL M61 internal marker reporter; actives raise or lower the signal. Put shortly:
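HepG2 cells transiently transfected with multiplexed cis-promoter reporter units reporting endogenous transcription factor activity, measured 24 h after dosing. Reporter mRNA quantified by RT-PCR and capillary electrophoresis; bidirectional fit against DMSO baseline.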

Test [13] is described as follows: ATG_EGR_CIS: Attagene CIS-FACTORIAL HepG2 Assay for human Early Growth Response 1 (EGR1) (AID 2282938). The following applies: HepG2 Attagene CIS-FACTORIAL EGR reporter mRNA; actives raise or lower the signal. Put shortly:
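HepG2 cells transiently transfected with cis-element-driven multiplexed reporter units, dosed for 24 h. EGR1-element reporter mRNA quantified by RT-PCR, 6-FAM labelling, HpaI digestion and capillary electrophoresis; bidirectional fit versus DMSO.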

Test [14] in a line: ATG_M_19_CIS: Attagene CIS-FACTORIAL HepG2 Assay for M19 Transcription Factor (Internal Marker) (AID 2282939). The conditions noted are these: HepG2 Attagene CIS-FACTORIAL M19 internal marker reporter; actives raise or lower the signal. In a few lines: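 In this multiplexed cell assay, transiently transfected HepG2 reporter units report endogenous transcription-factor activity; after 24 hours of treatment, labelled reporter cDNA fragments are quantified by capillary electrophoresis and fitted bidirectionally against DMSO.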

Test [15] in a line: ATG_Ets_CIS: Attagene CIS-FACTORIAL HepG2 Assay for human Erythroblast Transformation Specific (ETS) (AID 2282941). The conditions noted are these: HepG2 ETS cis-reporter transcription, actives raise or lower the signal. In a few lines: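 Human HepG2 hepatoma cells were transiently transfected with promoter-driven reporter constructs and treated for 24 hours. Reporter transcripts were quantified by RT-PCR with fluorescent primer extension; bidirectional curve fitting used DMSO as reference.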

The target in test [16] is Hepatocyte nuclear factor 3-beta (Homo sapiens) (UniProt Q9Y261). As to the kind of experiment: ATG_FoxA2_CIS: Attagene CIS-FACTORIAL HepG2 Assay for human Forkhead box A2 (FOXA2) (AID 2282942). The following applies: HepG2 cis-reporter transcription factor activity, 24 h; actives raise or lower the signal. Put shortly:
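HepG2 transiently transfected with a multiplexed cis-promoter reporter library read endogenous FOXA2 activity. After 24 h compound exposure, reporter mRNA was quantified by RT-PCR, HpaI digestion and capillary electrophoresis. Bidirectional fit against DMSO.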

The nature of test [17]: ATG_FoxO_CIS: Attagene CIS-FACTORIAL HepG2 Assay for human Forkhead box O (FoxO) (AID 2282943). The following applies: HepG2 Attagene cis-reporter, FoxO element, mRNA; actives raise or lower the signal. In a few lines: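 HepG2, transient MRTU transfection (cis element, endogenous TFs). Dose 24 h. TriZol RNA → oligo(dT) RT → PCR → 6-FAM primer extension → HpaI cut → CE. Gain/loss vs DMSO.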

Test [18] is described as follows: ATG_GATA_CIS: Attagene CIS-FACTORIAL HepG2 Assay for human GATA Binding Protein (AID 2282944). The conditions noted are these: HepG2 GATA cis-element reporter, Attagene multiplex mRNA; actives raise or lower the signal. Put shortly: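 Measures endogenous transcription factor-driven reporter mRNA in HepG2 cells transiently carrying cis-regulated constructs. 24 h dosing; RNA via oligo(dT) reverse transcription, PCR, HpaI digestion, capillary electrophoresis; fitted relative to DMSO.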

Test [19] in a line: ATG_GLI_CIS: Attagene CIS-FACTORIAL HepG2 Assay for human Zinc Finger Protein GLI1 (AID 2282945). The conditions noted are these: HepG2, Attagene cis-factorial reporter mRNA, GLI element; actives raise or lower the signal. Put shortly: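 Bidirectional curve fits relative to DMSO, using reporter mRNA levels from RT-PCR plus capillary electrophoresis. Cells were HepG2 transiently carrying cis-regulated reporter constructs, harvested 24 h after dosing.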

Test [20] in a line: ATG_ERE_CIS: Attagene CIS-FACTORIAL HepG2 Assay for Estrogen Response Element (ERE) (AID 2282940). The conditions noted are these: HepG2 ERE cis-reporter, Attagene RNA transcript; actives raise or lower the signal. Put shortly: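 Measuring endogenous transcription factor output, the assay doses transfected HepG2 cells for 24 hours and quantifies reporter transcripts by fluorescent RT-PCR and capillary electrophoresis, with DMSO as baseline.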

Seven compounds from PubChem BioAssay (EPA / NIEHS) can be followed below.

The term AC50 denotes the midpoint of the concentration-response curve, whichever way the signal moves.

The source made the active and inactive calls. Rule for the calls: active = hit-call score of the fitted dose curve at least 0.9, where 1 is the maximum; inactive = score below 0.9.

Sequence of CCAAT/enhancer-binding protein beta (Homo sapiens) (P17676 whole entry, looked up): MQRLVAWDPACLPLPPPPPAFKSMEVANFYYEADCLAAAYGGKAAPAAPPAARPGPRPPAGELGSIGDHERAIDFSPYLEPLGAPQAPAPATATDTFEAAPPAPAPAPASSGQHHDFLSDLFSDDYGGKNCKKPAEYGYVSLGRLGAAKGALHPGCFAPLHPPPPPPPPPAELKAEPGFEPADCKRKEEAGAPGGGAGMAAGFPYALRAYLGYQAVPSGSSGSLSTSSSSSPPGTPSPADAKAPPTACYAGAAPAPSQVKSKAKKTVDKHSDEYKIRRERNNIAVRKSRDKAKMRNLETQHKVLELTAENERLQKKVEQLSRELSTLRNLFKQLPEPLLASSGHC
Sequence of Hepatocyte nuclear factor 3-beta (Homo sapiens) (Q9Y261 whole entry, looked up): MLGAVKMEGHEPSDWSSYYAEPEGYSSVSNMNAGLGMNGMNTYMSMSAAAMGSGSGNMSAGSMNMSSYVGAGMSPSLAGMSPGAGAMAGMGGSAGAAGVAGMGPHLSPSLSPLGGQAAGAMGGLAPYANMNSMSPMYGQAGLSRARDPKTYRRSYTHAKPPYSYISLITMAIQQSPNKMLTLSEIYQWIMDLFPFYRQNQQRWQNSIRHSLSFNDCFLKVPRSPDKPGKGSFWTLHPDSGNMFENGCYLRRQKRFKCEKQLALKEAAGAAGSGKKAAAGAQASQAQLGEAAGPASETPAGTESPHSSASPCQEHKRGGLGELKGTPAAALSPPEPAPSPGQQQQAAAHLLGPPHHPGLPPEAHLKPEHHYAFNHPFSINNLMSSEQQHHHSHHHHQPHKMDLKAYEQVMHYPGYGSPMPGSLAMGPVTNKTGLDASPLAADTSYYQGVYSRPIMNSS
Sequence of Transcription factor E2F1 (Homo sapiens) (Q01094 whole entry, looked up): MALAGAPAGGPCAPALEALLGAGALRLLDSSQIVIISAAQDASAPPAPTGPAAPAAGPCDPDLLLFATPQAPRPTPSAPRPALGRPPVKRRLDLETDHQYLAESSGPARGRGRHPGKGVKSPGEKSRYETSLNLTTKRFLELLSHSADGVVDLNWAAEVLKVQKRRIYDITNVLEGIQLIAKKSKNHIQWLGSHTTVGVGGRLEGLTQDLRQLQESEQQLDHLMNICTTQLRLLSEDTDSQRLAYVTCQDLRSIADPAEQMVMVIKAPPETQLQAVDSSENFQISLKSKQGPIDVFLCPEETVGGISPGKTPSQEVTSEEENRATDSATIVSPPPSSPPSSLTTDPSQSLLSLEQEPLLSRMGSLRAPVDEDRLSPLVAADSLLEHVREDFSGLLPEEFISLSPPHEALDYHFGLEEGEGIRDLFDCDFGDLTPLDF
Sequence of Retinoic acid receptor alpha (Homo sapiens) (P10276 whole entry, looked up): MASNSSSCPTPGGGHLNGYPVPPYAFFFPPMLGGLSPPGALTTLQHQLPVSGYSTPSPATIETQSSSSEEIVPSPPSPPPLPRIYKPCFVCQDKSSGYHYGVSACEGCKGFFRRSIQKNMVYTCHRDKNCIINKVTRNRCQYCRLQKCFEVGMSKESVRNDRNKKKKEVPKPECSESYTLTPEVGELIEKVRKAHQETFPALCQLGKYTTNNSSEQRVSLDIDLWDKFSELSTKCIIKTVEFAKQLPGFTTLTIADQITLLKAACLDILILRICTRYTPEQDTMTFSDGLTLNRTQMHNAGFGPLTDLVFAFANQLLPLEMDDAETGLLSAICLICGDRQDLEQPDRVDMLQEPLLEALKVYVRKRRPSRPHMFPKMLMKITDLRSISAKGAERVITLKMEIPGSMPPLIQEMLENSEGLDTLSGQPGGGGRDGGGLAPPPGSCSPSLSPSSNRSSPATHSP

With `COC(=O)Nc1nc2ccccc2[nH]1`, the compound was classed as inactive in test [1], in [2], in test [3], in [4], in test [6] and in [7]. For the same compound, the result in test [8], in [9], in test [10], in test [11], in test [12] and in test [13] was inactive. In addition, the result in test [14], in [15], in [16], in [17], in test [18] and in test [19] was inactive. In [5], the half-maximal activity concentration (AC50) was 13300 nM (active).

As for `CCC[CH2][Sn]([Cl])([CH2]CCC)[CH2]CCC`, the call in [1], in [5], in test [7], in test [8], in test [10] and in [12] was inactive. For the same compound, the call in [20], in test [15], in [16], in [17], in test [18] and in test [19] was inactive. The AC50 is 97 nM (active) in test [2]; 552 nM (active) in test [3]; 412 nM (active) in [4]; 522 nM (active) in test [6]; 627 nM (active) in test [11]; 659 nM (active) in test [13].

As for `CC(O)CCO` (stereo not drawn), the compound was classed as inactive in test [1], in test [2], in test [3], in test [4], in test [5] and in test [6]. Further, the compound was called inactive in [7], in test [8], in test [9], in test [10], in test [11] and in test [12]. The call in test [13], in test [15], in [16], in test [17], in test [18] and in test [19] was inactive.

On to `O=C1CCCO1`, for which the compound was classed as inactive in [1], in [2], in test [3], in [4], in [5] and in test [6]. The result in test [7], in test [8], in [9], in test [10], in test [11] and in test [12] was inactive. In addition, the result in [13], in [14], in [15], in test [16], in test [17] and in test [18] was inactive. Besides, the call in test [19] was inactive.

For `CCCCCCCCCCCCCN1CC(C)OC(C)C1` (stereo not drawn), the compound was classed as inactive in test [1], in test [2], in test [5], in test [7], in test [9] and in test [10]. Further, the outcome in test [11], in test [12], in test [13], in [20], in test [15] and in test [16] was inactive. Also, the compound was classed as inactive in test [17], in test [18] and in test [19]. The AC50 in [3] was 33400 nM (active); in test [6], 50900 nM (active); in test [8] it was 50000 nM (active).

Consider `Nc1ccc(Oc2ccc(N)cc2)cc1`, for which the result in test [1], in test [2], in test [3], in [4], in test [5] and in test [6] was inactive. The call in test [7], in test [8], in test [9], in test [10], in test [11] and in [12] was inactive. The call in [13], in [15], in [16], in test [17], in test [18] and in [19] was inactive.

As for `[O-][Cl+]O`, the call in [1], in test [2], in [3], in test [4], in test [5] and in [6] was inactive. Moreover, the compound was called inactive in test [7], in test [8], in [9], in test [11], in [12] and in test [13]. Moreover, the result in [20], in [15], in test [16], in test [17], in test [18] and in test [19] was inactive.
